Assay results taken from PubChem BioAssay (EPA / NIEHS).
Results filed as inconclusive are left out. Activity calls are given as the source filed them. The calls were made as follows: active = hit-call score of the fitted dose curve at least 0.9, where 1 is the maximum; inconclusive = response in the unintended direction; inactive = score below 0.9.

What was measured:
[1] = ACEA_AR_agonist_AUC_viability: ACEA Biosciences xCELLigence Real-Time Cell Analysis on Androgen Receptor Agonism for Viability (AID 2283775);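 as to AC50: viability read 80 hours after compound addition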
Procedure, shortened: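 Real-time impedance tracking of 22Rv1 growth, readings every 5 min for 5 h then hourly; area-under-curve viability endpoint at 80 hours, relative to DMSO. Compounds at eight concentrations, 1:4 steps, top 100 uM, n = 2.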

[2] = ACEA_AR_antagonist_AUC_viability: ACEA Biosciences xCELLigence Real-Time Cell Analysis on Androgen Receptor Antagonism for Viability (AID 2283776);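 also: 22Rv1 human prostate cancer cells growing on impedance electrode plates; hits lower the growth signal relative to DMSO meaning cytotoxicity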
Procedure, shortened: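 Real-time electrical impedance tracks 22Rv1 proliferation after continuous compound exposure (top 100 uM final, 1:4 steps, 8 concentrations). The 80 h area-under-curve serves as the cytotoxicity readout relative to DMSO.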

[3] = STM_H9_NormalizedViability: Cytotoxicity Assessment at 120 hours in the Stemina devTOX quickPredict H9 human embryonic stem cell (hESC)-based Assay (AID 2283784)
Procedure, shortened: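 Pluripotent H9 cells dosed, fresh medium plus compound q24h → cell layer read by CellTiter-Fluor → RFU blank-corrected, normalized to DMSO 0.1% mean. Loss-of-signal fit, DMSO as baseline.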

AR (gene 367) [4] = molecular target: AR (gene 367) (UniProt P10275); assay: ACEA_AR_antagonist_80hr: ACEA Biosciences xCELLigence Real-Time Cell Analysis on Androgen Receptor Antagonism for Proliferation (AID 2283787);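 also: 22Rv1 human prostate cancer cells with growth followed by electrical impedance; hits lower the impedance growth signal relative to DMSO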
Sequence of AR (gene 367) (P10275 whole entry, looked up): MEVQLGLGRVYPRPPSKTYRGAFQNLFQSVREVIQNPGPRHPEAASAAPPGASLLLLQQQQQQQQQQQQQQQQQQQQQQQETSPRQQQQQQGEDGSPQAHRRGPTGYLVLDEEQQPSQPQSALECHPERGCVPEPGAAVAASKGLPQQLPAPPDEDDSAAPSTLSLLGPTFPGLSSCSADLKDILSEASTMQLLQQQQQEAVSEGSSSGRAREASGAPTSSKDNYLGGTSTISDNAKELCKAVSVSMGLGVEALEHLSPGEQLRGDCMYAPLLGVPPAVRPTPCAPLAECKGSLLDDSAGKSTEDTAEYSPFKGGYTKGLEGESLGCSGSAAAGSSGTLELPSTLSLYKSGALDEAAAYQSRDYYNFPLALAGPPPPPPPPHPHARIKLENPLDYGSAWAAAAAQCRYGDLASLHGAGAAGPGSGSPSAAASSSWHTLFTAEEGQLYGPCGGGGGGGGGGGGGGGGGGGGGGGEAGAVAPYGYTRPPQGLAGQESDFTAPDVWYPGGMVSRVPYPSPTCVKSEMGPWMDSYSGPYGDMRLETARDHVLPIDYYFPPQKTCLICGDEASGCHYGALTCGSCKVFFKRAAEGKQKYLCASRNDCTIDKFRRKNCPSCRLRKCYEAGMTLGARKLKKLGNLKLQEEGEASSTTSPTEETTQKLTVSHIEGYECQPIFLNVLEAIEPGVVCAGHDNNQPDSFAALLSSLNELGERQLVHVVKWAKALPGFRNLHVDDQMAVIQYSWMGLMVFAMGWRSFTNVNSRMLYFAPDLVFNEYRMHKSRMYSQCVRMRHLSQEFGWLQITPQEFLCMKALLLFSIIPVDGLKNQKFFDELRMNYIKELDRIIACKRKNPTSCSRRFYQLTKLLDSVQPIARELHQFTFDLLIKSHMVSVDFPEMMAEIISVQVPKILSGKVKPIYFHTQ
Procedure, shortened: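 Growth-kinetic antagonist readout in 22Rv1 cells, taken 80 h after continuous compound exposure. Activity fitted as signal loss relative to DMSO negative control.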

[5] = ACEA_ER_AUC_viability: ACEA Biosciences xCELLigence Real-Time Cell Analysis on Estrogen Receptor Agonism for Viability (AID 2283782);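 also: hit means loss of impedance signal meaning reduced cell growth or viability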
Procedure, shortened: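 T-47D; phenol red-free RPMI1640 + 10% CS-FBS; 8 conc., 1:4 serial, max 100 uM final, ≤0.5% DMSO; n = 2; continuous exposure; impedance monitored to 80 h post-dose; AUC vs DMSO.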

AR (gene 367) [6] = molecular target: AR (gene 367) (UniProt P10275); assay: ACEA_AR_agonist_80hr: ACEA Biosciences xCELLigence Real-Time Cell Analysis on Androgen Receptor Agonism for Proliferation (AID 2283783);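 also: hits increase impedance growth signal above DMSO baseline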
Procedure, shortened: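 Androgen-driven proliferation in 22Rv1 cells is tracked as electrical impedance, taken 80 h after continuous exposure to compound (eight concentrations, 1:4 steps, maximum 100 uM final). Activity is fitted in the positive direction with DMSO as baseline.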

SMILES: O=C1CCCO1
- outcome [1]: inactive
- outcome [2]: inactive
- outcome [3]: inactive
- outcome (AR (gene 367) [4]): inactive

SMILES: ClCCOCCCl
- outcome [1]: inactive
- outcome [5]: inactive

SMILES: Oc1ccc2ccc3cccc4ccc1c2c34
- AC50 [1]: 83.3 µM (active)
- AC50 [2]: 74.6 µM (active)
- AC50 [5]: 79.6 µM (active)
- outcome [3]: inactive

SMILES: Clc1ccccc1Cl
- outcome [2]: inactive
- outcome [5]: inactive

SMILES: Clc1ccc(Cl)c(Cl)c1
- outcome [2]: inactive
- outcome [3]: inactive

SMILES: COc1cc(C=O)cc2c1[C@H](COC(N)=O)[C@]1(OC(C)=O)ON2C[C@H]2[C@@H]1N2C(C)=O
- AC50 [1]: 0.0199 µM (active)
- AC50 [2]: 0.00824 µM (active)
- AC50 [3]: 0.00149 µM (active)

SMILES: [Cl-].[Cl-].[Hg+2]
- AC50 [1]: 4.59 µM (active)
- AC50 [2]: 5.66 µM (active)
- AC50 [5]: 16.9 µM (active)
- AC50 [3]: 1.36 µM (active)

SMILES: Cc1cccc(N)c1N
- outcome [2]: inactive
- outcome [5]: inactive
- AC50 [3]: 75.7 µM (active)

SMILES: Brc1ccc(Oc2ccccc2)cc1
- outcome [1]: inactive
- outcome [2]: inactive
- outcome [5]: inactive
- outcome [3]: inactive

SMILES: OCCOCCO
- outcome [2]: inactive

SMILES: CNC(=O)Oc1cccc2c1OC(C)(C)C2
- outcome [1]: inactive
- outcome [2]: inactive
- outcome [5]: inactive
- AC50 [3]: 21.4 µM (active)
- outcome (AR (gene 367) [4]): inactive

SMILES: Cc1ccc(N)c(N)c1
- AC50 [2]: 50 µM (active)
- AC50 [5]: 6.06 µM (active)
- AC50 [3]: 26.9 µM (active)

SMILES: CS(=O)(=O)NC(=O)c1cc(Oc2ccc(C(F)(F)F)cc2Cl)ccc1[N+](=O)[O-]
- outcome [2]: inactive
- outcome [5]: inactive

SMILES: CC(C)(C)OOC(C)(C)CCC(C)(C)OOC(C)(C)C
- outcome [2]: inactive

SMILES: CC(C)(O)c1cnn2c(-c3ccc(F)c(-c4c(F)cccc4C#N)c3)cnc2n1
- outcome [1]: inactive
- AC50 [2]: 51.1 µM (active)
- AC50 (AR (gene 367) [4]): 57.9 µM (active)

SMILES: Nc1ccc(Oc2ccc(N)cc2)cc1
- outcome [1]: inactive
- outcome [2]: inactive
- AC50 [3]: 75.5 µM (active)

SMILES: N#CC(Br)Br
- outcome [2]: inactive

SMILES: CO[C@@H]1[C@H](OC(=O)NC(=O)CCl)CC[C@]2(CO2)[C@H]1[C@@]1(C)O[C@@H]1CC=C(C)C
- AC50 [1]: 0.00152 µM (active)
- AC50 [2]: 3.27 µM (active)
- AC50 [3]: 0.0978 µM (active)
- AC50 (AR (gene 367) [4]): 12.6 µM (active)

SMILES: c1ccc(N=Nc2ccccc2)cc1
- outcome [2]: inactive

SMILES: O=C(O)C1C2CCC(O2)C1C(=O)O (configuration not stated)
- AC50 [2]: 35.4 µM (active)
- AC50 [5]: 21.9 µM (active)

SMILES: CC(C)N(Cc1ccccc1)C(=O)C(C)(C)C
- outcome [1]: inactive
- outcome [2]: inactive
- outcome (AR (gene 367) [4]): inactive

SMILES: CC(C)COC(=O)c1ccccc1C(=O)OCC(C)C
- AC50 [1]: 74.9 µM (active)
- AC50 [2]: 74.8 µM (active)
- outcome [5]: inactive
- outcome [3]: inactive

SMILES: COC(=O)c1ccccc1N
- outcome [5]: inactive

SMILES: OCCCBr
- outcome [1]: inactive
- outcome [2]: inactive
- outcome [3]: inactive

SMILES: Cc1cc(N=Nc2ccccc2C)ccc1N
- AC50 [1]: 66.1 µM (active)
- AC50 [2]: 42.2 µM (active)
- AC50 [5]: 50 µM (active)
- AC50 (AR (gene 367) [4]): 52.6 µM (active)

SMILES: Nc1ccc(Cl)cc1N
- AC50 [2]: 50 µM (active)
- outcome [5]: inactive
- outcome (AR (gene 367) [6]): inactive
- AC50 (AR (gene 367) [4]): 50 µM (active)

SMILES: Cc1ccc(N)cc1
- outcome [1]: inactive
- outcome [2]: inactive
- AC50 [3]: 40.9 µM (active)

SMILES: c1ccc(NNc2ccccc2)cc1
- outcome [5]: inactive

SMILES: C1=Cc2cccc3cccc1c23
- outcome [2]: inactive
- outcome [5]: inactive

SMILES: CCCCC(CC)COC(=O)c1ccc(C(=O)OCC(CC)CCCC)c(C(=O)OCC(CC)CCCC)c1 (configuration not stated)
- outcome [2]: inactive
- outcome (AR (gene 367) [6]): inactive

SMILES: OCCCl
- outcome [5]: inactive

SMILES: O=P(OCCCl)(OCCCl)OCCCl
- outcome [5]: inactive
- outcome [3]: inactive

SMILES: c1ccc2c(c1)-c1cccc3cccc-2c13
- AC50 [2]: 8.92 µM (active)
- outcome [5]: inactive

SMILES: CCN(CC)N=O
- outcome [3]: inactive
